# In PubChem BioAssay (Tox21):
# Inconclusive results are not listed. A call without a number means that no potency is given here. Unmarked numbers belong to inactive results. Active and inactive are the calls of the source. Calls follow the shape of the dose curve; as a rule, active = well fitted cell-killing curve with a large enough effect in the repeat runs; inconclusive = weak or mixed curves; inactive = flat fitted curve, though single readings scatter.
# Experiment: qHTS RealTime-Glo MT Cell Viability Assay in HepG2 cells - 16 hour (AID 1224885); also: nearly all actives have a fitted effect of over 50% in size
# Details: RealTime-Glo luminescence; series mostly up to 76.8 µM
# From the text: U.S. Tox21 Program National Center for Advancing Translational Sciences [NCATS] NIH Chemical Genomics Center [NCGC] U.S. Environmental Protection Agency [EPA] National Institutes of Environmental Health Sciences [NIEHS] National Toxicology Program [NTP] U.S. Food and Drug Administration [FDA] Tox21 Assay Overview: Measure of cell viability is critical in the cell-base assay. Analysis of cell viability is necessary for the characterization of cell responses to cytotoxic drugs and environmental stress. A RealTime-Glo MT Cell Viability Assay to monitor cell viability in real time of continues cell culture during 40 hours of compound treatment was used to screen Tox21 10K library compounds in HepG2 cells. The RealTime-Glo MT Cell Viability Assay is a nonlytic, homogeneous, bioluminescent method to measure cell viability in real time using a simple, plate-based method. The assay involves adding NanoLuc luciferase and a cell-permeant prosubstrate to cells in culture. Viable cells reduce the proprietary prosubstrate to generate a substrate for NanoLuc luciferase. This substrate diffuses from cells into the surrounding culture medium, where it is rapidly used by the NanoLuc Enzyme to produce a luminescent signal. The signal correlates with the number of viable cells, making the assay well suited for cytotoxicity studies.
# Tox21 Assay Protocol Summary: The mixture of HepG2 cell suspension and reagents were dispensed at 600cells/6 ul/well in 1536-well tissue culture treated black solid bottom plates using a Multidrop dispenser. After the assay plates were incubated at a 37 C/5% CO2 incubator for 5 hours, 23 nL of compounds dissolved in DMSO, positive and negative controls was transferred to the assay plate by a pintool work station. The plates were incubated at 37 C for 40 hours. The luminescence intensity were measured at 0h, 8h, 16h, 24h, 32h and 40h time points using ViewLux plate reader during compound treatment.
SMILES,Potency,"activity change, negative = cytotoxic"
CCOC(=O)C(SP(=S)(OC)OC)c1ccccc1 (stereo not given),inactive,–
ClC(Cl)(Cl)Cl,inactive,–
CCNc1nc(NCC)nc(SC)n1,inactive,–
CN(CCO)CCO,inactive,–
C[C@@H](N)[C@@H](O)c1ccccc1,inactive,–
Cn1c(N)nc2c3cccnc3ccc21,inactive,–
CNC(=O)Oc1ccccc1C(C)C,inactive,–
COc1ccc2c(C(=O)c3ccc(Cl)cc3)c(C)n(CC(=O)O)c2c1,inactive,–
CN(C)C(=O)Oc1cc(OC(=O)N(C)C)cc(C(O)CNC(C)(C)C)c1 (stereo not given),inactive,–
CCOC(=O)COc1ccc(Cl)cc1Cl,inactive,–
CCCOC(=O)c1cncn1C(C)c1ccccc1 (stereo not given),inactive,–
C[C@H]1CCCC(=O)CCC/C=C/c2cc(O)cc(O)c2C(=O)O1,inactive,–
CCN(CCO)CCO,inactive,–
CCNP(=S)(OC)O/C(C)=C/C(=O)OC(C)C (stereo not given),inactive,–
CCCCCCCCBr,inactive,–
O=C(NC(O)C(Cl)(Cl)Cl)NC(O)C(Cl)(Cl)Cl (stereo not given),inactive,–
COc1ccc(C=O)cc1O,inactive,–
N#CN,inactive,–
CC[C@@H](CO)NC(=O)[C@@H]1C=C2c3cccc4c3c(cn4C)C[C@H]2N(C)C1,inactive,–
CCCCOC(C)=O,inactive,–

SMILES,Potency,"activity change, negative = cytotoxic"
C=C(Cl)CSC(=S)N(CC)CC,inactive,–
CCCN1CCC[C@@H]2Cc3nc(N)ncc3C[C@H]21,inactive,–
N[C@@H]1C[C@H]1c1ccccc1,inactive,–
Cc1cccc2sc3nncn3c12,inactive,–
CC(C)N(Cc1ccccc1)C(=O)C(C)(C)C,inactive,–
BrCCc1ccccc1,inactive,–
CCOP(=S)(OCC)SCCl,inactive,–
CC(=O)OCC1=C(C(=O)O)N2C(=O)[C@@H](N)[C@H]2SC1,–,0.0339% [at 15.8 µM]
CCC(C)C(C)(COC(N)=O)COC(N)=O (stereo not given),inactive,–
O=C(Cl)/C=C/C(=O)Cl,inactive,–
CC(C)c1ccc(O)cc1,inactive,–
O=C/C=C/c1ccco1,inactive,–
CCc1cc(OC)c(C[C@H](C)N)cc1OC,inactive,–
COc1ccccc1OC,inactive,–
C[C@H](N)C(=O)c1ccccc1,inactive,–
c1cncc([C@@H]2CCCCN2)c1,inactive,–
Clc1cc2c(cc1Cl)Oc1cc(Cl)c(Cl)cc1O2,–,2.3% [at 0.29 µM]
CC[C@@H](CO)NC(=O)[C@@H]1C=C2c3cccc4[nH]cc(c34)C[C@H]2N(C)C1,inactive,–
C=CCCC#N,inactive,–
CCSC(=O)Cl,inactive,–
